In the library only some 0.16% were active in any assay of this set; here they are far more common.
USP2a inh – USP2a (human) protease inhibition | O75604 | USP2a enzymatic assay, qHTS inhibition | Potency, µM (series often up to 38.3 µM), actives largely listed as inhibitors | 60,000 tested, 0.1% active; further: nearly all actives have a fitted effect of over 60% in size
Target sequence (O75604 whole entry, looked up): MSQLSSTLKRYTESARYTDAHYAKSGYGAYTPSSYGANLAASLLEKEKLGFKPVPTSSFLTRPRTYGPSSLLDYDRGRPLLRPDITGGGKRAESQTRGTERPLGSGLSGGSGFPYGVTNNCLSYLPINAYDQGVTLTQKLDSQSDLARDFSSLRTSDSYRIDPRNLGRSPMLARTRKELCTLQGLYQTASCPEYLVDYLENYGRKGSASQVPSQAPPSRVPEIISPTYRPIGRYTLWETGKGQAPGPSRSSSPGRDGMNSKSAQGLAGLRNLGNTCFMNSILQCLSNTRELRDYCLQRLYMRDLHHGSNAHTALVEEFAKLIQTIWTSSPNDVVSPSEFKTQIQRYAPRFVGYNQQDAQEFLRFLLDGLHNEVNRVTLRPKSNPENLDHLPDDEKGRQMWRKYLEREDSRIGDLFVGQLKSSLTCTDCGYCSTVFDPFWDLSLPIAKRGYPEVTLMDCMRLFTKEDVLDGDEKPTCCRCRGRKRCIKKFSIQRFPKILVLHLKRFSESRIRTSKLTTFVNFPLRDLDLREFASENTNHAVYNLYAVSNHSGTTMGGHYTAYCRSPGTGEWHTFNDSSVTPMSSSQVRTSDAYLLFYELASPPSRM
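USP2 core (20nM final) preincubated 30 min RT with compound, then Ub-PLA2 20nM and NBD C6-HPC 20uM final added; buffer 20mM Tris-HCl pH 8.0, 2mM CaCl2. Fluorescence Ex 460/Em 535 read at 0 and 2.5 h; normalized to NEM.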
Ub-GFP proteasome – ubiquitin-GFP accumulation via proteasome inhibition; Ubiquitin-GFP reporter cells, proteasome inhibition, GFP fluorescence; response scale: untreated = 0%, 10 µM MG-132 = 100%; 67,000 tested, under 10 active; Potency, µM (highest dose often 45.9 µM), hits mostly activators; AID 526; active means well fitted activation curve with a large enough effect, not every such curve was filed as active; inconclusive means small, poorly fitted or top-dose-only effect, or another doubt; inactive means no such curve, though single readings can be large or run the other way
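U2OS Ub(G76V)-GFP reporter; O/N plating, 0.5% FBS; cpd 46 uM–2.9 nM, 4 h, 37 °C; GFP+ cell count, 488/515 nm; norm. to basal vs 10 uM MG-132; CRC fit.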
HBB splicing – alters splicing of the hemoglobin beta chain; HBB splicing reporter cell assay, activation; EGFP reporter with mutant IVS2-654 intron; response scale: normalised to 500 nM splice-correcting PNA; Potency, µM (series often up to 46.1 µM), most hits filed as activators; 65,000 tested, 0.06% active
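Compounds were applied for 2 days to HeLa EGFP-654 cells, 500/well in Optimem with 2% FCS. The reporter's EGFP is disrupted by mis-splicing of beta-globin intron IVS2-654. Readout: summed well GFP fluorescence from 488 nm laser scanning; reference was 500 nM antisense […] 654 PNA.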
GFP derepression – epigenetic modulators derepressing GFP locus in mouse cells. mouse C127i GFP locus derepression, cytometry, 30 h. Potency, µM (highest dose often 46.1 µM). 68,000 tested, 0.09% active. AID 597
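Murine C127i mammary cells carrying a silenced, stably integrated CMV-driven GFP reporter were treated with compound for 30 hours at 37 C. After PBS washes, GFP-positive cells were counted by laser-scanning microplate cytometry.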
IkB sig inh – inhibitors of IkB signaling in ABC-DLBCL cells; AID 445; ABC-DLBCL IkBa-CBG/CBR dual luciferase ratio, 4 h; response scale: scaled: untreated 0%, proteasome inhibitor 100%; Potency, µM (highest dose often 57.1 µM); 110,000 tested, 0.04% active; active means well fitted curve in the direction sought with a large enough effect in the signal ratio, not every such curve was filed as active; inconclusive means small, poorly fitted or top-dose-only effect, or a change in a side signal; the % refers to the signal ratio;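 further: the direction sought is a rising ratio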
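Curves were fitted separately to fusion (green), unfused (red) and ratio luminescence, then classed by r2, magnitude and activity. Cells: OCI-Ly3, 4 h compound plus doxycycline at 37C; 10 uM MG-132 defined full response.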
Each line names hits and unclear results; the compound was inactive in the other large screens; ! = not active in a repeat. Unless noted, the call rests on the fitted dose curve; in most records, active means well fitted curve in the direction sought with a large enough effect; inconclusive means small, poorly fitted or top-dose-only effect, or another doubt; inactive means no such curve, though single readings can be large; an effect the other way counts as inactive or inconclusive.

O=C1CN=C(c2cccs2)c2c(sc3c2CCCC3)N1	USP2a inh 6.3µM (no result: HBB splicing)
N[C@@H](Cc1cc(O)c(O)cc1O)C(=O)O	USP2a inh 6.3µM
O=C(O)CN1CCN(CC(=O)O)CC(=O)[O][Hg][O]C(=O)C1	IkB sig inh 4µM (no result: USP2a inh)
CC(C)[C@H]1C(=O)N2CCC[C@@H]2[C@]2(O)O[C@@](NC(=O)[C@H]3C=C4c5cccc6[nH]cc(c56)C[C@H]4N(C)C3)(C(C)C)C(=O)N12	none (no result: USP2a inh, HBB splicing)
CN(N=O)c1ccc(O)c(O)c1	USP2a inh 13µM
CN1C[C@@H](CNC(=O)OCc2ccccc2)C[C@H]2c3cccc4c3c(cn4C)C[C@@H]21	none (no result: USP2a inh)
O=S1OCC2C(CO1)C1(Cl)C(Cl)=C(Cl)C2(Cl)C1(Cl)Cl (configuration not stated)	none (no result: Ub-GFP proteasome, GFP derepression)
CC[C@@H]1CN2CCc3cc(OC)c(OC)cc3[C@H]2C[C@@H]1C[C@@H]1NCCc2cc(OC)c(OC)cc21	IkB sig inh inconclusive
O=C1C=CC(=O)c2c(O)cccc21	USP2a inh 13µM (no result: Ub-GFP proteasome, HBB splicing, GFP derepression, IkB sig inh)
CC(=O)[O-].CC(=O)[O-].O.O.[Cd+2]	IkB sig inh 5µM (no result: USP2a inh, Ub-GFP proteasome, GFP derepression)
COS(C)(=O)=O	none (no result: Ub-GFP proteasome, GFP derepression)
O=C(O)[C@@H]1[C@H](C(=O)O)[C@]2(Cl)C(Cl)=C(Cl)[C@@]1(Cl)C2(Cl)Cl	GFP derepression 3.2µM, IkB sig inh 3.2µM (no result: USP2a inh)
CCNC(C)(C)[C@@H](SS)c1ccc(Br)cc1	none (no result: USP2a inh)
NC[C@@H](CC(=O)O)c1ccc(Cl)cc1	IkB sig inh 3.2µM!
Cc1cc2c(s1)NC(=O)CN=C2c1cccs1	none
O=C1c2ccccc2C(=O)c2ccccc21	none (no result: Ub-GFP proteasome, HBB splicing, GFP derepression, IkB sig inh)
CC(=O)[C@@H]1CC[C@@H]2[C@H]3CC[C@H]4C[C@@H](O)CC[C@]4(C)[C@@H]3C(=O)C[C@]21C	none (no result: USP2a inh)
NC(=O)CI	USP2a inh 25µM

Bioassay records: PubChem BioAssay, National Center for Advancing Translational Sciences (NCATS)
